MEX-5 binding: C. elegans MEX-5 TCR-2 RNA binding activity | Q9XUB2 | hit rate 0.38% among 300,000 | AID 1832 | activity score (negative = inhibition of binding), % at 10 µM | MEX-5/FITC-TCR2 RNA binding, fluorescence polarization; stronger effect = lower value;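 active = inhibition past about -25% in most replicates, and total fluorescence under double the plate's negative control median, limit read from the data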;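 note: 0% = DMSO and -100% = 5 µM competing unlabeled TCR2 RNA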
Target sequence (Q9XUB2 whole entry, looked up): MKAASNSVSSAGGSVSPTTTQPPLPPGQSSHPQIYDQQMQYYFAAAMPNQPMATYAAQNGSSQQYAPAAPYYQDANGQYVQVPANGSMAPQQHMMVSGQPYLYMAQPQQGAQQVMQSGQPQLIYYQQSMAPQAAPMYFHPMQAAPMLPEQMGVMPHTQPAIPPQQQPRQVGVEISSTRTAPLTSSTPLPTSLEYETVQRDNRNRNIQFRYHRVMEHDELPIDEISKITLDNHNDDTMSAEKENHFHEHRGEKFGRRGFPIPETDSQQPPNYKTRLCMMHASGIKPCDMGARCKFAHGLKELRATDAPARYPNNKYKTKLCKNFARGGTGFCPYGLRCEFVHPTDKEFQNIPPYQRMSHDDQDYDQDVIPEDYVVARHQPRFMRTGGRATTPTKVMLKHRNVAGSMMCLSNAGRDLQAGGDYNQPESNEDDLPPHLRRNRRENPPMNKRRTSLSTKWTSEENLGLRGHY
GLD-1 RNA inh: GLD-1-TGE RNA interaction inhibition (C. elegans); Q17339; purified GLD-1 + fluorescein TGE RNA, fluorescence polarization; inhibition, % at 5.96 µM; hit rate 0.44% among 320,000; AID 2280;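 active = percent inhibition above a per-plate cutoff, the plate mean of test compounds plus 3 SD, cut at about 30% in these data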;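 note: 0% = DMSO wells with GLD-1 and probe and 100% = wells lacking GLD-1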
MCL1 BIM primary: disrupts human MCL1 binding to BIM-BH3 peptide. Q07820. GST-MCL1 / FITC-Bim-BH3 fluorescence polarization. inhibition, % at 10.9 µM. hit rate 0.68% among 320,000;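 active = inhibition above the mean inhibition of all tested compounds plus 3 SD, set per campaign, cut at about 40% in these data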;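 note: 0% = DMSO wells and 100% = unlabeled Bim-BH3 peptide control; higher means more loss of mP so more displacement of Bim peptide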
Bcl-xL primary: Bcl-xL (human) inhibition; Q07817; GST-Bcl-xL / FITC-Bim BH3 peptide fluorescence polarization; inhibition, % at 10.9 µM; hit rate 0.7% among 320,000; AID 2129;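 active = inhibition above the mean of all tested compounds plus 3 SD, cutoff set per campaign, cut at about 30% in these data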;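 note: 0% = DMSO wells and 100% = unlabeled Bim-BH3 peptide competitor; inhibitors lower millipolarization by displacing the labeled peptide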
EBV gp42 block: EBV gp42 inhibition; Q1HVG2; Fluorescence polarization binding assay, mP read-out; inhibition, % (tested at 21.74 µM); hit rate 0.42% among 220,000; in the data active = inhibition above about 50%
An asterisk follows results filed as active; ? = inconclusive; nt = no result shown; + = active, no number. Compounds with a hit are over-represented: about 1.3% of the library has one in this group of screens.

SMILES	MEX-5 binding	GLD-1 RNA inh	MCL1 BIM primary	Bcl-xL primary	EBV gp42 block
Cc1onc(NC(=O)CSCC(=O)O)c1Br	nt	-2.5	2.6	6.4	-12.5
CC(OC(=O)c1c2c(nc3ccccc13)/C(=C\c1ccc3c(c1)OCO3)CCC2)C(=O)Nc1ccc(S(N)(=O)=O)cc1 (centres undefined)	nt	nt	nt	nt	149.3*
COc1ccc(S(=O)(=O)N2CCCCC2)cc1NC(=O)CCNC(=O)c1ccccc1Cl	nt	8.1	27.7	31.6*	nt
COc1cc(/C=C2/N=C(c3ccccc3)OC2=O)c(F)cc1OCc1ccccc1	-60.1*	-0.9	29.9	6.1	nt
O=C(Nc1ccc2cn[nH]c2c1)c1c(Cl)cccc1Cl	-0.5	0.8	-5.7	4.7	4.4
CCOc1ccc(S(=O)(=O)N2CCCC(C(=O)Nc3cc(C)cc(C)c3)C2)cc1 (centres undefined)	-0.2	-3.8	5.5	2.0	nt
Cc1cc(C)n(Cc2ccc(C(=O)N/N=C/c3ccc(-c4ccc([N+](=O)[O-])cc4)o3)o2)n1	-3.4	-4.4	43.0*	50.3*	nt
CC1=C([N+](=O)[O-])C(c2ccccc2C(F)(F)F)NC(=O)N1C (centres undefined)	nt	0.7	9.8	8.5	-8.5
O=C1c2ccccc2C(=O)N1CCC#Cc1ccc2cc(CCCO)oc(=O)c2c1	nt	-1.2	nt	nt	nt
CC(=O)N(C1=C(Cl)C(=O)c2ccccc2C1=O)C1CCCCC1	-48.2*	13.0	30.5	15.0	-24.0
O=C(COC(=O)c1ccccn1)Nc1ncc(C(F)(F)F)cc1Cl	-7.1	9.5	1.3	2.6	-6.9
COc1ccc(OC)c(/C=C2\N=C(c3ccccc3)OC2=O)c1	0.7	-5.5	-46.6	-23.0	nt
O=C(NCCc1ccc(Cl)cc1)C1CCN(C(=O)c2sccc2-n2cccc2)CC1	-0.7	2.0	7.7	8.6	4.8
NC(=O)C1CCN(C(=O)CCSCc2ccccc2)CC1	-1.8	-1.2	-1.5	-1.5	nt
Cc1cccc(Nc2nc(-c3ccc(O)c(O)c3)cs2)n1	-2.6	8.6	26.6	8.5	nt
Cc1cccc2cc3c(N)c(C#N)sc3nc12	-3.6	1.3	30.3	34.8*	7.3
Cc1ccc(C[n+]2cccc(-c3ccccc3)c2)c(C)c1	3.4	-4.4	7.1	1.9	-6.7
CCOc1ccccc1NC(=S)NNS(=O)(=O)c1c(C)cc(C)cc1C	-1.0	4.3	17.6	7.0	-1.7
Cc1ccc(-n2c(N)c(C(=O)Nc3c(C)n(C)n(-c4ccccc4)c3=O)c3nc4ccccc4nc32)cc1C	-0.4	20.4	61.2*	57.1*	32.6
O=C(O)c1cc(-c2ccc(/C=N/Nc3ccc([N+](=O)[O-])cn3)o2)ccc1Cl	-71.6*	nt	nt	nt	-11.5
CCOC(=O)CNc1c(-c2ccc(F)cc2)nc2cnccn12	-11.6	15.4	24.0	32.8*	nt
CCC/C(C#Cc1cc(OC)cc(OC)c1)=C1/c2ccccc2C(=O)N1c1ccccc1	nt	2.1	nt	nt	nt
COCCn1c(SCc2nc3sc(C(=O)OC)c(C)c3c(=O)[nH]2)nc2ccccc21	-0.6	-19.8	-45.3	-30.6	-48.0
CCOC(=O)C1=C(C)NC(=O)/C1=C\N(C)C	-3.2	21.2	30.7	37.8*	-10.4
O=C(O)C(=O)Cc1c[nH]c2ccccc12	-4.5	-0.7	13.8	16.9	-43.6
SMILES	MEX-5 binding	GLD-1 RNA inh	MCL1 BIM primary	Bcl-xL primary	EBV gp42 block
CCC/C(C#Cc1ccc(N(C)C)cc1)=C1/c2ccccc2C(=O)N1c1ccccc1	nt	118.9*	nt	nt	nt
COC(=O)CCC(=O)OC1(C)C(=O)C2=CN(CC(C)C)C(c3ccc(OC)cc3)=CC2=C(Br)C1=O (centres undefined)	-17.5	14.9	45.7*	42.7*	24.5
Cc1ccccc1C(=O)Nc1ccnn1C1CCN(C(C)Cc2ccccc2F)CC1 (centres undefined)	-15.2	3.7	42.0*	39.0*	nt
Cn1c(SCC(=O)Nc2ccc3nc(SCC(=O)N4CCCC4)sc3c2)nnc1-c1ccc(N)cc1	nt	nt	nt	nt	88.2*
CC1CCCCC1NC(=O)c1c(O)nc2ccccn2c1=O (centres undefined)	-1.1	0.6	4.1	2.7	nt
CCN(CC)CCN1C(=O)C(=O)/C(=C(/O)c2ccc(S(=O)(=O)N3CCOCC3)cc2)C1c1ccc(C(C)(C)C)cc1 (centres undefined)	0.8	-0.6	8.6	2.4	nt
Nc1cccc2c1C(=O)N(CCOc1ccccc1F)C2=O	-11.8	29.6	37.0	35.2*	nt
CCn1c(C)cc(/C=C2/NC(=O)N(c3ccccc3)C2=O)c1C	0.0	19.1	39.5	30.8*	-5.0
CCCNC(=O)c1c(N)n(-c2ccc3c(c2)OCO3)c2nc3ccccc3nc12	-1.5	10.3	4.9	8.7	-18.1
CC(=O)c1cc(NC(=O)c2cccc(C(F)(F)F)c2)c(=O)oc1/C=C/N(C)C	-35.9*	-72.2	-84.9	-44.4	-164.1
Cc1ccsc1/C=C/C1=Cc2c(sc(NC(=O)CSc3n[nH]c(N)n3)c2C#N)C(C)(C)C1	1.4	73.0*	11.1	24.5	30.3
CCOc1cc(C(=O)Nc2ccc(NC(C)=O)cc2)ccc1OCC(=O)N1CCCCC1	0.7	3.4	-3.6	6.6	-45.0
Cn1ccnc1C(=O)Cc1ccc([N+](=O)[O-])cc1	-3.3	2.4	2.6	6.3	nt
COC(=O)CCC(=O)OC1(C)C(=O)C2=CN(CC3CC3)C(c3ccc(OC)cc3)=CC2=C(Br)C1=O (centres undefined)	-17.6	20.7	35.0	33.1*	19.5
Cc1cc2c(n1-c1ccc(C(=O)O)cc1)CCCCC2	-62.3*	nt	nt	nt	nt
CN1CCN(c2ccccc2NC(=O)COc2ccc(Br)cc2)CC1	-1.4	-0.2	6.5	5.7	-9.2
Nc1ccc(O)c(C(=O)O)c1	-15.3	17.9	75.9*	35.2*	nt
Cc1cc(O)c(C(C)C)cc1N=C1CSC(=O)N1	?	29.7	39.1	40.4*	31.1
Cc1cccc(C)c1NC(=O)CN(C)CC(=O)c1c(N)n(Cc2ccccc2)c(=O)n(C)c1=O	nt	2.5	-11.4	-7.8	nt
CCOCCCNc1nc2nc3ccc(C)cn3c(=O)c2cc1C(=O)NCC1CCCO1 (centres undefined)	-34.0*	-1.1	2.0	8.1	-11.2
Cc1cc([N+](=O)[O-])ccc1-c1ccc(/C=N/NC(=O)c2ccc(Br)o2)o1	-58.2*	1.1	15.7	15.1	nt
CCN1C(=O)/C(=C\c2cccs2)C(C(=O)OC)=C1C	-78.0*	-4.7	-2.6	1.7	-22.1
C/C=C(\C)C(=O)NNC(=O)c1sc(-c2ccccc2)nc1C	3.7	6.3	1.3	7.7	-3.7
C=CC1=C2C=C(C3CC3)N(CCCN(CC)CC)C=C2C(=O)C(C)(OC(=O)c2ccco2)C1=O (centres undefined)	-7.7	14.5	38.9	40.6*	nt
CC(=O)N1c2ccc(Cl)cc2C2C=CCC2C1c1cccc2ccccc12 (centres undefined)	nt	5.7	-5.7	3.1	5.3
COC(=O)c1ccc2c(c1)NC(=O)C(N1CCCC1)S2 (centres undefined)	0.1	-5.3	-11.8	-1.8	-13.9
